Molecules are shown by their SMILES. This is part of a sample that, as a whole, favours compounds with a hit. Of some 79,000 tested, about 15% had one in any assay. Activity calls are given as the source filed them. Rule as the data show it: active = growth inhibition above about 70%; inactive = the rest.

The source of these data is PubChem BioAssay (NCI).

The assay is described as follows: NCI Yeast Anticancer Drug Screen. Data for the mlh1 rad18 strain (AID 175). The conditions noted are these: S. cerevisiae mlh1 rad18 strain growth inhibition; at 50.0 µM; hits give high values. The method, boiled down: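 Steps: expose repair-defective yeast to compound; measure growth; express inhibition against vehicle-treated controls.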
In the case of `NC(Cc1c(F)c(F)c(F)c(F)c1F)C(=O)O` (stereo not drawn), the growth inhibition is -7.4% (inactive).

Consider `ClC1C2c3ccccc3C1C1C2C2(c3ccccc3)OC1(c1ccccc1)c1ccccc12` (stereo not drawn), for which the growth inhibition was 0.2% (inactive). Consider `COc1ccc(CCNC(=O)CCc2ccccc2CO)cc1OC`, for which the growth inhibition is -5.9% (inactive). With `Cc1cccc(NC(=O)Nc2cccc(Cl)c2Cl)n1`, the growth inhibition was 18.6% (inactive). As to `CCCCCC1CC[N-]CC1.CCCCCC1CC[N-]CC1.N#C[S-].N#C[S-].[Cu]`, the growth inhibition was 24.1% (inactive). Under `CCOC(=O)C(C)(C)OC(C)=O` stands 2.15% (inactive). `Cc1nc(C(N)=O)c(=O)[nH]c1C`: the growth inhibition is 13.7% (inactive). For `C(=Nc1cccc2ccccc12)Nc1cccc2ccccc12`, the growth inhibition is 1.25% (inactive). `Cc1cc2c(cc1C)C(C)(C)c1c(nc(N)[nH]c1=O)N2C`: the growth inhibition was 1.7% (inactive). For `COC(=O)C1CC(=O)c2cc(OC)ccc2C1` (stereo not drawn), the growth inhibition was -27.1% (inactive). Consider `CC[N+](C)(CC)c1cccc(OC(=O)N2CCCCC2)c1`, for which the growth inhibition was -16.9% (inactive).

Consider `Cc1cc(N(CCC#N)CCC#N)ccc1N=Nc1ccc(C(=O)O)cc1`, for which the growth inhibition is -25% (inactive). With `CCOC(=O)c1ccnc(F)c1`, the growth inhibition is 3.6% (inactive). With `Oc1ccccc1C=NCCCN=Cc1ccccc1O`, the growth inhibition is 21.5% (inactive). As for `CS(=O)(=O)Nc1cccc(C(=O)NN)c1`, the growth inhibition was 14.4% (inactive). As to `CCCCCCCCn1c(C)nc2c(cnn2C)c1=O`, the growth inhibition is 4.8% (inactive). Regarding `N=c1sc(N2CCOCC2)nn1CC(=O)c1ccccc1`, the growth inhibition is 15.1% (inactive).

As for `O=S(=O)(c1cnccc1N1CCN(CCO)CC1)N1CCCC1`, the growth inhibition is -1.5% (inactive). Consider `CCOC(=O)CCC(NC(=O)c1ccc(N=Cc2nc3ccccc3nc2-c2ccccc2)cc1)C(=O)OCC` (stereo not drawn), for which the growth inhibition was -7.7% (inactive).

Consider `NCS(=O)(=O)O`, for which the growth inhibition is -26.1% (inactive). On to `N#C/C(C(=O)Nc1ccccc1)=C(/N)N1CCCC1`, for which the growth inhibition is 25.6% (inactive). Under `CCCNS(C)(=O)=O` stands 3.6% (inactive); under `Oc1ccc(-c2csc(NNC3=NC/C(=C/c4ccc5c(c4)OCO5)S3)n2)cc1O`, 40.8% (inactive).
